In the library only some 7.7% were active in any assay of this set; here they are far more common.
RE007 growth inh: less growth of the S. pombe RE007 Vpr strain. S. pombe RE007 Vpr strain, BacTiter-Glo ATP luminescence, 24 h. Potency, µM (top dose mostly 92.2 µM), usual class: inhibitors. 360,000 tested, 0.21% active; active means well fitted falling curve with a large enough effect; inconclusive means small, poorly fitted or top-dose-only effect; inactive means no such curve, though single readings can be large or run the other way; further: nearly all actives have a fitted effect of over 50% in size
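Fission yeast RE007 carrying one integrated HIV-1 vpr copy, seeded at OD 0.01 in PMG+AL medium with 23 nL pinned compound. Grown 24 h at 30 degrees; viability read by BacTiter-Glo luminescence after 5 min.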
HCMV inh: inhibitors of human cytomegalovirus. HFF cells, HCMV-luciferase reporter, 72 h; active compounds read low. activity change, negative = inhibition, % at 57.5 µM. 410,000 tested, 4.5% active; in the data active means activity change below about -60%; inconclusive means no clear call, values can overlap the other calls; inactive means above about -39%
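Cell-based, HFFs, 1000 cells/well, 16 h 37C; cpds in DMSO + HCMV-luc, MOI 1 PFU/cell; 72 h 37C; OneGlo luminescence after 5 min RT; norm. to buffer vs Salinomycin 10uM.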
TbPYK inhibitor: inhibitors of Trypanosoma brucei pyruvate kinase; TbPYK enzyme, Kinase-Glo Plus ATP luminescence, 45 min; Potency, µM (titrated, usually from 76.8 µM), most hits filed as inhibitors; 410,000 tested, 0.12% active; further: nearly all actives have a fitted effect of over 50% in size
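Activity of T. brucei pyruvate kinase was followed by Kinase-Glo Plus luminescence after the enzyme reacted 45 min at room temperature with 130 uM ADP (final) and substrate. Test compounds were added before ADP at multiple concentrations.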
FBPA Giardia inh: blocks Giardia fructose-bisphosphate aldolase activity | A8B2U2 | purified Giardia FBPA | Potency, µM (top dose mostly 59.6 µM), actives largely listed as inhibitors | 290,000 tested, 0.71% active; further: nearly all actives have a fitted effect of over 55% in size
Target sequence (A8B2U2 whole entry, looked up): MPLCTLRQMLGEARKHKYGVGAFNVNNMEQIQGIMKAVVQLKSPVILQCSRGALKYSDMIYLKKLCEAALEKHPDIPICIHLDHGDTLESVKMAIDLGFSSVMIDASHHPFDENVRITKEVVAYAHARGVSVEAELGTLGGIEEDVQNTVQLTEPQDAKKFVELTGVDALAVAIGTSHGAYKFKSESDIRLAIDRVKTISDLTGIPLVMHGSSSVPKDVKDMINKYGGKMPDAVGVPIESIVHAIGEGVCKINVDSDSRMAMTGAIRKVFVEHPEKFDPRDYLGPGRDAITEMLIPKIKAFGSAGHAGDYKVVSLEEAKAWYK
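Giardia FBPA (40 nM reagent) was preincubated 10 min at RT with compound (up to 57.5 uM final), then substrate plus GAPDH/TPI/NAD/arsenate coupling system with diaphorase/resazurin was added; resorufin fluorescence (525/598 nm) was read after 20 min.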
Sm TGR inh: blocks Schistosoma mansoni thioredoxin glutathione reductase; 360,000 tested, 3% active; Potency, µM (titrated, usually from 114 µM), most hits filed as inhibitors; purified TGR, DTNB reduction, TNB absorbance 405 nm; further: nearly all actives have a fitted effect of over 60% in size
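Kinetic colorimetric format: TGR-catalysed, NADPH-driven DTNB reduction monitored via TNB absorbance. Enzyme dispensed at 20 nM; compound exposure 15 min at room temperature before reaction start.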
FMDV inh: antivirals against foot and mouth disease virus; FMDV antiviral cell-based qHTS; Potency, µM (top dose mostly 57.9 µM), usual class: inhibitors; 410,000 tested, 1.2% active; AID 1159524; calls by dose curve; tested in HEK293T cells; further: read-out not given here; nearly all actives have a fitted effect of over 45% in size
A number is an active result; - = inactive; ? = inconclusive; . = no result given; ! = not active in a repeat. Unless noted, the call rests on the fitted dose curve; in most records, active means well fitted curve in the direction sought with a large enough effect; inconclusive means small, poorly fitted or top-dose-only effect, or another doubt; inactive means no such curve, though single readings can be large; an effect the other way counts as inactive or inconclusive.

SMILES	RE007 growth inh	HCMV inh	TbPYK inhibitor	FBPA Giardia inh	Sm TGR inh	FMDV inh
CCC(C)Sc1ccc(-c2nc3ccc(C)cn3c2NCc2ccccc2)cc1OC (stereo not given)	?	.	-	.	-	35µM
CC(=O)C1=C(OC(=O)C(C)C)c2ccccc2S(=O)(=O)N1Cc1ccccc1	.	-	-	.	-	-
Cc1sc2ncnc(NCC3COc4ccccc4O3)c2c1C (stereo not given)	-	-78.9	-	-	-	?
CC1=Nc2ccccc2/C1=C\c1nc(-c2ccccc2)oc1O	-	-	-	-	?	-
CCOc1ccc(OCc2ccc(C(=O)N/N=C(\C)c3ccccn3)cc2)cc1	?	-85.4	-	-	-	-
COCCNC(=O)CSc1nc2cc(OC)c(OC)cc2c(=O)n1Cc1ccc(OC)cc1	-	-	-	-	-	-
CCCCn1c(-c2csc3ccccc23)n[nH]c1=S	-	-	15.8µM	-	-	-
CCCCCN=C(N)N/N=C/c1c[nH]c2ccc(OC)cc12	-	-99.7	-	-	.	?
CCC(=O)NC(c1ccc(C)cc1)c1cc(Cl)c2cccnc2c1O (stereo not given)	.	.	-	.	.	-
Cc1ccn2c(=S)[nH]nc2c1	-	-67	?	.	.	-
C#CCNC(=O)C1=C[C@@H](c2cn(C(C)=O)c3ccccc23)C[C@@H](OCCCCO)O1	-	-	-	-	40µM	-
CCN(c1cccc(C)c1)S(=O)(=O)c1csc(C(N)=O)c1	-	-	-	-	-	-
CC(=O)c1c(C)n(-c2ccccc2)c2ccc(O)cc12	-	-63.8	-	-	-	-
Cc1cc(C)cc(NC(=O)/C=C/c2ccc([N+](=O)[O-])s2)c1	-	-92	-	-	-	-
COc1cccc(CNC(=O)COC(=O)c2nc(Cl)c(Cl)c(Cl)c2Cl)c1	-	-	-	.	3.2µM	?
Cc1ccc(S(=O)(=O)NCc2ccco2)cc1C	-	-	-	-	-	.
CCCOc1ccc(C(=O)N/N=C/c2c[nH]c3ccc(Br)cc23)cc1	-	-	-	-	-	-
CCOC(=O)N1CCN(CCC(=O)Nc2ccc(OC)cc2)CC1	-	-	-	-	-	-
CNC(=O)/C(C#N)=C1\SC(Cc2ccc(F)cc2)C(=O)N1c1ccccc1C (stereo not given)	-	-	-	-	-	-
Cc1cc(C)cc(NS(=O)(=O)c2ccc(NC(=S)NC(=O)c3ccc(Br)o3)cc2)c1	-	-76.0	-	-	-	-
[O-]/[N+](=C/c1ccc(F)cc1)c1ccccc1	-	-80	-	-	-	-
CNc1ncnc2c1ncn2[C@@H]1O[C@H](CO)[C@H](O)[C@H]1O	.	.	.	-	.	.
Nc1c(-c2nc(-c3cccs3)no2)nnn1-c1cccc(F)c1	.	-	-	.	-	-
OCC1(CCOc2ccccc2)CCN(Cc2nc3ccc(F)cc3[nH]2)CC1	-	-61.8	-	-	-	?
Cn1cnc([N+](=O)[O-])c1S(=O)(=O)c1cccc(Cl)c1	-	-	-	-	0.28µM	25µM
SMILES	RE007 growth inh	HCMV inh	TbPYK inhibitor	FBPA Giardia inh	Sm TGR inh	FMDV inh
Cc1cc(/C=N/Nc2ccc([N+](=O)[O-])cn2)c(C)n1-c1ccc(C(=O)O)cc1	-	-	-	?	35.5µM	-
CCC(C)N1C(=O)/C(=C\c2ccc(N3CCCCCC3)cc2)C(=O)NC1=S (stereo not given)	-	-	-	-	?	?
O=[N+]([O-])c1ccc(S(=O)(=O)c2ccccc2)nc1	.	-98.0	-	-	0.316µM	35.5µM
CCC1C(=O)NCCN1Cc1ccc2c(c1)CN(Cc1ccc3c(c1)OCCO3)CCO2 (stereo not given)	.	.	.	.	.	-
Cc1ccc(S(=O)(=O)N2CCN(CC(=O)N3CCOCC3)CC2)cc1	-	-	-	.	-	-
OC[C@H]1O[C@@H](n2cnc3c(NCc4ccccc4)ncnc32)[C@H](O)[C@@H]1O	.	.	.	-	.	.
COc1ccc(CCNC(=O)c2ccc([N+](=O)[O-])cc2Cl)cc1OC	-	-	-	.	.	-
O=C(CCn1cccc1)N1CCc2ccccc21	?	-	-	-	25µM	-
Cc1cc(C)c(Cn2c3ccccc3c3cnn(CC(=O)NCCCc4ccccc4)c(=O)c32)c(C)c1	.	-	-	.	-	-
CC1(OC(=O)c2ccco2)C(=O)C2=COC(C3CC3)=CC2=C(Br)C1=O (stereo not given)	.	.	.	-	.	.
FCCCOc1ccc(-c2nccc(-c3ccccn3)n2)cc1	?	-	-	-	-	-
O=C(NC(Nc1nc2ccc([N+](=O)[O-])cc2s1)(C(F)(F)F)C(F)(F)F)c1ccccc1Cl	-	?	-	-	-	2.5µM
CCOc1ccc(NC(c2ccccn2)c2oc(CO)cc(=O)c2O)cc1 (stereo not given)	-	-	-	?	10µM	-
COc1ccc(OC)c(-n2c(CN3CCC(C(N)=O)CC3)nc3ccccc3c2=O)c1	-	-	-	?	?	-
O=C(NC(Nc1nc2ccc([N+](=O)[O-])cc2s1)(C(F)(F)F)C(F)(F)F)c1cccnc1	-	-102	-	-	-	2.8µM
Cc1c(Cl)cccc1NC(=S)NCCN1CCOCC1	-	-	-	-	-	-
O=C(/C=C/c1ccco1)NCC1CCCO1 (stereo not given)	-	-	-	-	5µM	-
COc1ccccc1C(=O)N1c2ccccc2Sc2ccccc21	-	-73	-	-	-	-
COc1ccc(-c2nnc(C3CCN(S(=O)(=O)c4ccccc4)CC3)o2)cc1	-	.	-	-	-	-
Oc1ccccc1OCc1nc2ccccc2s1	-	-	-	-	-	-
COc1cccc(C2C(C#N)=C(N)Oc3cc(C)n(Cc4ccccn4)c(=O)c32)c1OC (stereo not given)	-	-	-	-	-	-
Cc1ccc(NC(=O)c2cccc(OCc3c(C)noc3C)c2)cc1S(=O)(=O)Nc1ccccc1Cl	-	-66	-	-	-	-
Cc1ccc(CSc2nc3cccnc3n2Cc2ccc(C(=O)NC3CCCCC3)cc2)cc1	.	-	-	.	-	-
O=C(N/C(=C/c1ccco1)C(=O)N1CCc2ccccc21)c1ccco1	-	-	?	-	31.6µM	-
CC(=O)C(Sc1nn(C)c(=S)s1)C(=O)Nc1ccccc1 (stereo not given)	?	-	32µM	?	25µM	-
Cc1ccccc1NC(=O)N[C@H]1CC[C@@]23CCCN2C(=O)CCC[C@H]3[C@H]1C	.	-	.	.	.	.
COc1ccccc1Cn1c(SCC(=O)C(C)(C)C)nc2ccccc2c1=O	.	-	-	.	-	-
Cc1cnc(C)c(-c2ccc(F)c3c2OC(CNC(=O)Cc2c(F)cccc2F)C3)n1 (stereo not given)	.	.	.	.	.	-
COc1cc(NC(=O)CCNS(=O)(=O)c2ccc3c(c2)CCN3C(=O)C2CC2)cc(OC)c1	.	-	-	.	-	-
COCCNC(=O)c1ccc(CS(=O)(=O)c2c(Cl)cccc2Cl)o1	-	-	-	-	50µM	-
